# Assay results reported in PubChem BioAssay (NCI).
# This is part of a sample that, as a whole, favours compounds with a hit. Of some 79,000 tested, about 15% had one in any assay. Unmarked numbers belong to inactive results. Calls of active or inactive are those of the source. Cut-off read from the data, not from the text of the source: active = growth inhibition above about 70%; inactive = the rest.
# Assays:
# [1] = NCI Yeast Anticancer Drug Screen. Data for the rad50 strain (AID 155);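 note: 0% = growth of vehicle-only cultures of the same strain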; settings: S. cerevisiae rad50 strain growth inhibition, stronger effect = higher value
# Outline: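 Cells are treated with compound, grown, and their growth is then scored against vehicle-only cultures of the same repair-deficient yeast strain.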
# [2] = NCI Yeast Anticancer Drug Screen. Data for the mec2-1 strain (AID 157); settings: S. cerevisiae mec2-1 strain, stronger effect = higher value
# Outline: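 Strain: mec2-1 (DNA repair/cell cycle alteration). Compound exposure, then growth measured; inhibition expressed relative to vehicle.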
# [3] = NCI Yeast Anticancer Drug Screen. Data for the sgs1 mgt1 strain (AID 161);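 note: 0% = growth of cultures given vehicle only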; settings: S. cerevisiae sgs1 mgt1 strain, stronger effect = higher value
# Outline: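 Mutant yeast exposed to compound; growth scored against vehicle-only wells.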
# [4] = NCI Yeast Anticancer Drug Screen. Data for the cln2 rad14 strain (AID 165);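 note: 0% = growth equal to vehicle treated cultures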; settings: S. cerevisiae cln2 rad14 strain, stronger effect = higher value
# Outline: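 Compounds are applied to the cln2 rad14 yeast strain, and growth is then compared with that of vehicle-treated cultures to give inhibition.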
# [5] = NCI Yeast Anticancer Drug Screen. Data for the bub3 strain (AID 167); settings: S. cerevisiae bub3 mutant strain, stronger effect = higher value
# Outline: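 Part of a panel of yeast mutants defective in DNA damage repair or cell cycle regulation. Each strain is grown with compound, and inhibition is calculated relative to solvent-treated cultures.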
# [6] = NCI Yeast Anticancer Drug Screen. Data for the mlh1 rad18 strain (AID 175); settings: S. cerevisiae mlh1 rad18 strain growth inhibition, stronger effect = higher value
# Outline: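 Read-out is yeast growth inhibition, calculated against vehicle-only controls. The compound was applied to a strain engineered with DNA damage repair alterations.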
# [7] = at 5.0 µM (retest, dose inferred, filed as 0.5)
# [8] = at 50.0 µM (retest, dose inferred, filed as 5.0)
Compound,"growth inhibition [1, 7]","growth inhibition [1, 8]",growth inhibition ([1]; at 50.0 µM),"growth inhibition [2, 7]","growth inhibition [2, 8]",growth inhibition ([2]; at 50.0 µM),"growth inhibition [3, 7]","growth inhibition [3, 8]",growth inhibition ([3]; at 50.0 µM),"growth inhibition [4, 7]","growth inhibition [4, 8]",growth inhibition ([4]; at 50.0 µM),"growth inhibition [5, 7]","growth inhibition [5, 8]",growth inhibition ([5]; at 50.0 µM),"growth inhibition [6, 7]","growth inhibition [6, 8]",growth inhibition ([6]; at 50.0 µM)
COCCOCCOC(=O)CBr,-2%,96% (active),86.1% (active),-7%,96% (active),82.5% (active),1%,97% (active),88.7% (active),1%,68%,40.7%,-3%,94% (active),77.8% (active),-3%,97% (active),92.2% (active)
CC(=O)[C-](I)C(C)=O.CC(=O)[C-](I)C(C)=O.CC(=O)[C-](I)C(C)=O.[Ru+3],-6%,90% (active),48.2%,14%,95% (active),90.5% (active),5%,89% (active),35.8%,26%,85% (active),7.45%,18%,90% (active),-1.95%,32%,96% (active),53.5%
CCOc1c(Br)cc(N=Cc2ccc(N(CCCl)CCCl)c(OC)c2)cc1Br,6%,80% (active),85.2% (active),-5%,79% (active),45.8%,-86%,69%,76.2% (active),-3%,49%,44.4%,-11%,-16%,-15.8%,73% (active),95% (active),86.8% (active)
COc1cc(OC)c(/C=C(\C)[N+](=O)[O-])cc1Br,1%,1%,96.5% (active),3%,3%,84.9% (active),2%,-16%,88% (active),3%,0%,66.2%,-1%,0%,92.2% (active),2%,1%,98.7% (active)
CCCCCc1cc(O)c(CCCC)c(O)c1,-107%,87% (active),99.4% (active),-39%,63%,99% (active),-43%,90% (active),99% (active),-47%,32%,99.1% (active),-56%,83% (active),99.2% (active),-92%,87% (active),99% (active)
C[n+]1c(/C=C/c2ccc(O)c3ccccc23)[se]c2ccccc21,-3%,78% (active),84.8% (active),-13%,40%,47.4%,-24%,76% (active),87.1% (active),-2%,16%,41.2%,-5%,20%,74.6% (active),13%,81% (active),78.9% (active)
CCC[CH2][Sn]1([CH2]CCC)[O]CC(COc2c(Cl)cc(Cl)cc2Cl)[O]1 (configuration not stated),94% (active),94% (active),91.2% (active),92% (active),92% (active),91.3% (active),97% (active),97% (active),90.2% (active),89% (active),89% (active),90% (active),89% (active),89% (active),92.5% (active),91% (active),91% (active),89.8% (active)
c1ccc(N=c2snc(-c3ccccc3)s2)cc1,2%,2%,91.1% (active),-3%,-2%,46.8%,4%,3%,73.5% (active),3%,-2%,6.4%,-4%,2%,82.5% (active),5%,6%,80.2% (active)
O=C(N/N=C/c1cc(Br)cc(Br)c1[O-])c1ccccc1O.O=C(N/N=C/c1cc(Br)cc(Br)c1[O-])c1ccccc1O.[Zn+2],96% (active),98% (active),52.5%,96% (active),96% (active),90.7% (active),97% (active),98% (active),85.5% (active),94% (active),96% (active),64.5%,95% (active),96% (active),88.1% (active),95% (active),97% (active),83.5% (active)
CC12CCCCC1C(=O)C2(Cl)Cl (configuration not stated),-1%,11%,11.8%,1%,17%,-2.45%,-1%,48%,43%,-1%,-4%,1.65%,3%,13%,-3.55%,1%,37%,27.4%
CCCNC1=C(C)C(=O)C2=C(C1=O)[C@H](COC(N)=O)[C@]1(OC)[C@@H]3N[C@@H]3CN21,15%,66%,36.8%,15%,76% (active),38.9%,11%,64%,39.6%,5%,79% (active),51.7%,2%,37%,9.7%,47%,93% (active),79.8% (active)
COC1OCCC[CH]1[Hg][Cl] (configuration not stated),98% (active),99% (active),99.2% (active),100% (active),99% (active),99.3% (active),99% (active),99% (active),99.5% (active),99% (active),99% (active),99.3% (active),99% (active),99% (active),99.5% (active),99% (active),99% (active),99.2% (active)
[O-][n+]1onc2c1-c1nonc1CC2,21%,9%,-33.5%,-16%,-6%,5.65%,4%,22%,-10.3%,8%,21%,16%,6%,19%,-3.95%,-2%,11%,1.15%
[Cl][Hg][c]1ccco1,99% (active),99% (active),99.5% (active),100% (active),99% (active),99.5% (active),100% (active),100% (active),99.7% (active),99% (active),99% (active),99% (active),100% (active),100% (active),99.4% (active),99% (active),99% (active),99.2% (active)
O=C1CCC(=O)N1SC(Cl)(Cl)Cl,21%,26%,99.7% (active),20%,4%,99.7% (active),7%,6%,99.7% (active),-11%,-13%,99% (active),-12%,2%,99.5% (active),2%,18%,99.5% (active)
CC(=O)[O][Sn]([CH3])([CH3])[c]1ccccc1,2%,78% (active),81.2% (active),3%,50%,82.8% (active),1%,92% (active),92.5% (active),-13%,77% (active),74.9% (active),-6%,83% (active),84.2% (active),3%,94% (active),96.3% (active)
CN(C=O)C(=S)[S][Sb]([S]C(=S)N(C)C=O)[S]c1nc2ccc(N=Nc3ccc(NS(=O)(=O)c4ccc(NC(=O)C(N5CC5)(N5CC5)N5CC5)cc4)cc3)cc2s1,4%,6%,99.2% (active),0%,-5%,99.3% (active),-1%,20%,99.5% (active),4%,3%,98.7% (active),2%,8%,99.2% (active),0%,4%,99.2% (active)
C#CC1(OC(C)=O)CCC2C3CC=C4C=C(OC(C)=O)CCC4(C)C3CCC21C (configuration not stated),16%,48%,90.5% (active),-1%,17%,40.2%,2%,56%,86.9% (active),10%,15%,-0.6%,1%,3%,13.9%,2%,-4%,61.1%
CCN(CC)CC(=O)c1cc2ccccc2c2ccccc12,36%,97% (active),99.3% (active),14%,93% (active),92.2% (active),47%,97% (active),99.4% (active),2%,82% (active),31.1%,11%,98% (active),99.1% (active),36%,98% (active),99% (active)
